High-throughput results as filed in PubChem.
KB-V1 cytotox – qHTS assay for MDR1-selective chemotherapeutics: Primary screen using the drug-selected MDR subline cells KB-V1. KB-V1 MDR cells viability, CellTiter-Glo, 72 h. Potency, µM (series often up to 46.1 µM), most hits filed as cytotoxic. 3.4% of 400,000 active; note: nearly all actives have a fitted effect of over 60% in size
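Cytotoxicity toward P-gp-expressing KB-V1 cells was determined as loss of CellTiter-Glo luminescence after 72 h at 37 degrees C. Compounds were tested in quantitative HTS format across a concentration range, with curves fitted to normalized data.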
KB-3-1 cytotox – qHTS assay for MDR1-selective chemotherapeutics: Primary screen using the parental adenocarcinoma cell KB-3-1. AID 1347075, 2019. Potency, µM (top dose mostly 46.1 µM), actives largely listed as cytotoxic. KB-3-1 viability, CellTiter-Glo ATP luminescence, 72 h. 1.4% of 400,000 active; note: nearly all actives have a fitted effect of over 60% in size
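Screening of KB-3-1 cells (DMEM, 10% FBS, phenol-red free) ran from lowest to highest compound concentration; after 72 h at 37 °C viability was read luminescently and curves fitted.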
HT1080 IDH1KD tx – qHTS for induction of synthetic lethality in tumor cells producing 2HG: qHTS for the HT-1080-IDH1KD cell line; HT-1080 IDH1 knockdown viability, ATP luminescence, 48 h; Potency, µM (top dose mostly 46.1 µM), inactives show at the highest dose activity, negative = toxicity, usual class: cytotoxic; 2% of 360,000 active;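 note: 0% = DMSO wells and -100% = cell-free medium wells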
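Cytotoxicity counter-line: IDH1KD HT-1080, 48 h, CellTiter-Glo. Curves classed by r2, magnitude and activity.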
HT1080-NT tox – qHTS for induction of synthetic lethality in tumor cells producing 2HG: qHTS for the HT-1080-NT fibrosarcoma cell line | HT-1080-NT fibrosarcoma viability, CellTiter-Glo ATP luminescence, 48 h | Potency, µM (titrated, usually from 46.1 µM), without a hit: top-dose activity, negative = less viability, hits mostly cytotoxic | AID 686970, 2013 | 1.6% of 360,000 active;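 note: NT is the 2HG producing partner of a matched IDH1 knockdown line; 0% = DMSO-treated cells and -100% = media-only wells without cells; nearly all actives have a fitted effect of over 55% in size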
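Toxicity toward the 2HG-producing NT line was scored as %Activity, normalised to DMSO and no-cell wells, from CellTiter-Glo luminescence after 48 hours' treatment.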
DT40 TDP1 no CPT – qHTS for Inhibitors of human tyrosyl-DNA phosphodiesterase 1 (TDP1): qHTS in cells in absence of CPT; DT40 Tdp1-/- hTDP1 cells, no CPT, ATP luminescence, 48 h; Potency, µM (titrated, usually from 46.2 µM), without a hit: top-dose activity change, negative = growth inhibition, actives largely listed as inhibitors; 15% of 420,000 active; AID 686978, 2013; note: nearly all actives have a fitted effect of over 55% in size
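Chicken DT40 Tdp1-/- cells stably complemented with human TDP1 were seeded at 400 cells/well with DMSO in place of 20 nM camptothecin. After compound pinning, cells grew at least 48 hr at 37 °C; viability read by CellTiter-Glo luminescence.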
DT40 TDP1 CPT – qHTS for Inhibitors of human tyrosyl-DNA phosphodiesterase 1 (TDP1): qHTS in cells in presence of CPT; chicken DT40 Tdp1-/-;hTDP1 cells + 20 nM CPT, ATP luminescence, 48 h; Potency, µM (highest dose often 46.2 µM), without a hit: top-dose activity change, negative = growth inhibition, actives largely listed as inhibitors; 12% of 420,000 active; AID 686979, 2013; note: nearly all actives have a fitted effect of over 55% in size
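Cell growth measured by CellTiter-Glo luminescence after a minimum 48 h, 37 C compound exposure with 20 nM CPT in Tdp1-knockout DT40 cells stably expressing hTDP1, seeded 400/well; qHTS titration format.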
Numbers without * were called inactive; i = inactive; u = inconclusive; x = no result given. Only some compounds are listed: those with a hit (about 19% of all), similar ones and a draw of the others. Calls come from the whole dose curve; as a rule, active = well fitted curve in the direction sought with a large enough effect; inconclusive = small, poorly fitted or top-dose-only effect, or another doubt; inactive = no such curve, though single readings can be large; an effect the other way counts as inactive or inconclusive. Unless noted, % is set by controls: 0 for no effect and ±100 for the full control effect; potency is the fitted concentration of half-maximal effect.

SMILES	KB-V1 cytotox	KB-3-1 cytotox	HT1080 IDH1KD tx	HT1080-NT tox	DT40 TDP1 no CPT	DT40 TDP1 CPT
COc1ccc([C@H]2/C=C\CN(C(=O)[C@H](Cc3ccccc3)NC(=O)OCC3c4ccccc4-c4ccccc43)CC(=O)N2Cc2ccc(F)cc2)cc1	i	i	-2%	-11%	u	21µM*
COc1ccc(CC2(C)OC(c3ccc([N+](=O)[O-])cc3)=NN2C(C)=O)cc1 (stereo not drawn)	u	i	-11%	-9%	u	u
CC1CCN(S(=O)(=O)c2cc(C(=O)Nc3ccc(Br)cc3F)n(C)c2)CC1	i	i	x	x	u	u
C=C(C)Cn1c(CCCNC(=O)C(C)(C)C)nc2ccccc21	i	i	6%	15%	23µM*	16µM*
O=C(Cn1ncc2c1-c1ccccc1OC2)Nc1ccc(S(=O)(=O)N2CCCCC2)cc1	u	i	-27%	-13%	u	u
Cc1noc(C)c1NC(=O)N(C)C[C@H]1Oc2ccc(NC(=O)C3CC3)cc2C(=O)N([C@H](C)CO)C[C@@H]1C	i	i	7%	14%	u	u
Cc1cc(NC(=O)Nc2cccc3ccccc23)no1	i	i	-11%	-11%	u	9.2µM*
COc1cccc(CNC(=O)Cn2cc3c(n2)-c2c(oc(C(=O)N4CCOCC4)c2C)CC3)c1	x	x	x	x	21µM*	18µM*
Cc1cccc(N2CCN(C(=O)C3CCN(S(=O)(=O)c4cccnc4)CC3)CC2)c1C	i	i	1%	9%	16µM*	18µM*
COc1ccc(OC)c(NC(=O)CCNC(=O)N2CC(=O)Nc3ccccc32)c1	i	i	1%	2%	7%	-6%
CCN1CCN(c2ccc(S(=O)(=O)N3CCOCC3)cc2NC(=O)c2ccc(Cl)cc2Cl)CC1	i	i	-13%	-2%	21µM*	u
CN(CC1CCOCC1)C(=O)CC1C(=O)NCCN1Cc1cccc(Oc2ccccc2)c1 (stereo not drawn)	i	i	2%	0%	u	-23%
CCOc1ccc(NC(=O)CCc2c(C)nc3cc(-c4ccc(Cl)cc4)nn3c2C)cc1	x	x	x	x	16µM*	15µM*
COc1ccc(N(CC(=O)NCCc2ccc(C)cc2)S(=O)(=O)c2c(C)noc2C)cc1	i	i	0%	-2%	u	21µM*
COc1ccc(NC(=O)Cn2c(=O)oc3cc(S(=O)(=O)N4CCC(C)CC4)ccc32)c(OC)c1	i	u	x	x	8.2µM*	21µM*
Cc1cn(CC(=O)NCCCn2ccnc2)c(=O)[nH]c1=O	i	i	3%	0%	17%	16%
Cc1ccc(C)c(NC(=O)Nc2nnc(N(CC(C)C)CC(C)C)s2)c1	i	i	x	x	u	u
CC(=O)c1ccc(NC(=O)C2CCN(c3nnc(C)c4c(C)n(-c5ccccc5)nc34)CC2)cc1	i	i	x	x	21µM*	15µM*
O=C(Nc1nnc(COc2ccccc2F)s1)Nc1ccccc1F	i	i	u	u	21µM*	u
O=C(Nc1nc(-c2ccc(Cl)cc2Cl)cs1)C1CCCO1 (stereo not drawn)	u	i	4%	3%	u	u
N#C/C(=C\c1coc2ccccc2c1=O)C(N)=S	i	i	-14%	-1%	15µM*	u
CCOC(=O)C1CCCN(C(=O)Cn2nc(C)n3nc(-c4ccccc4)cc3c2=O)C1 (stereo not drawn)	u	i	-1%	-1%	u	15µM*
O=C(COC(=O)c1ccc(Cl)nc1)Nc1nnc(-c2ccccc2)o1	15µM*	i	20%	6%	-6%	-18%
O=C(CSC1=NCCS1)NCc1ccco1	i	i	0%	3%	12µM*	13µM*
CC1(C(=O)NS(=O)(=O)C2CC2)CCN(C(=O)c2cccc(Cl)c2)C1 (stereo not drawn)	i	i	u	12%	2%	-22%
SMILES	KB-V1 cytotox	KB-3-1 cytotox	HT1080 IDH1KD tx	HT1080-NT tox	DT40 TDP1 no CPT	DT40 TDP1 CPT
O=[N+]([O-])c1cc(-c2nc(-c3ccncc3)no2)ccc1NCc1ccccc1	i	i	x	x	-24%	-19%
O=C(Nc1ccc(S(=O)(=O)N2CCCCC2)cc1)c1ccc(Cl)nc1	i	i	-7%	-6%	6.5µM*	18µM*
CCN(CC)P(=O)(c1ccccc1)c1c(C)nc2ccccn12 (stereo not drawn)	i	i	5%	11%	-21%	-6%
CCOC(=O)c1cccc(NC(=O)CCc2c(C)nc3cc(-c4ccc(Cl)cc4)nn3c2C)c1	i	i	x	x	16µM*	21µM*
Nc1ncnc2c1ncn2[C@@H]1O[C@H](COP(=O)(O)O)[C@@H](O)[C@H]1O	u	i	u	u	4%	u
Cc1cc(O)c(C(C)C)cc1N=Cc1cc([N+](=O)[O-])ccc1O	i	i	-16%	-21%	16µM*	23µM*
Cc1ccc(/C=N/NC(=O)c2cc(-c3ccccc3)nc3ccccc23)o1	i	i	u	u	9.2µM*	18µM*
CS(=O)(=O)Nc1ccc(C2=NN(S(=O)(=O)c3ccccc3)C(c3cccs3)C2)cc1 (stereo not drawn)	i	u	-26%	-27%	u	-17%
O=C1C2=C(S[C@@H]3O[C@H](CO)[C@@H](O)[C@H](O)[C@H]3O2)C(=O)c2ccccc21	x	x	x	x	0.65µM*	0.65µM*
CCOC(=O)C1(C)CCCN(C(=O)c2cccc(C#N)c2)C1 (stereo not drawn)	i	i	20%	16%	2%	-7%
Cc1c(C(=O)Nc2nc3ccccc3[nH]2)oc2ccccc12	u	i	-17%	-4%	23µM*	21µM*
